Reference: PubChem BioAssay
Activity calls are given as the source filed them.

What was measured:
Albumin (Bos taurus) = Albumin (Bos taurus) (UniProt P02769); assay: compounds binding labelled BSA control protein – biochemical, small-molecule microarray, Alexa647 label, 635/667 nm fluorescence, artefact control for SMM control protein annotation, profiling panel (AID 1118); details: BSA-A647 binding, fluorescence 635 nm, higher = more signal;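 note: score merges 667 nm emission intensity and signal-to-noise per printed compound spot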
Sequence of Albumin (Bos taurus) (P02769 whole entry, looked up): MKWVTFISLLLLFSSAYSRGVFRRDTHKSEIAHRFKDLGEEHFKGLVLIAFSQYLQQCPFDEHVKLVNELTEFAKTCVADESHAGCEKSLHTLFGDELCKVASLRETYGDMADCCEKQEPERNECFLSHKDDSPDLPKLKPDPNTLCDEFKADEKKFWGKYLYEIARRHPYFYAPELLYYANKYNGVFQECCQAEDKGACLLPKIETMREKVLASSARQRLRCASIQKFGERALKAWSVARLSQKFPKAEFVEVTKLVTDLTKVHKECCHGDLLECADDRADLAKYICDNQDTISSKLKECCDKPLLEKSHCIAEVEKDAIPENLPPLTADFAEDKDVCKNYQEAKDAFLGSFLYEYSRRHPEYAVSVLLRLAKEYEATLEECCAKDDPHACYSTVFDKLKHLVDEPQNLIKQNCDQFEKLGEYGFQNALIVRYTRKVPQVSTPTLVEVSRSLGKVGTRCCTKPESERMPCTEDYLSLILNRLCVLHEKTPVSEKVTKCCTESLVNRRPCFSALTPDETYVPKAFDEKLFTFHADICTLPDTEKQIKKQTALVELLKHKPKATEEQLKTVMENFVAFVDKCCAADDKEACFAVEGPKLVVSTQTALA

[1] = probe aXIP binding to arrayed compounds – biochemical, NeuroSMM set, 635/667 nm fluorescence, primary screen (AID 1119); details: small-molecule microarray, higher = more signal, called active from +8 up or from −8 down;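 note: probe is the protein aXip251-270 applied at 1 µg/mL to compound-printed slides; binding of probe to printed compounds measured as 667 nm fluorescence plus signal to noise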
[2] = probe aNOTCH3 binding on compound microarray – biochemical, small-molecule microarray, 635/667 nm fluorescence, primary screen (AID 1120); details: higher = more signal;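 note: probe is a biotin-tagged antibody raised against NOTCH3 rather than NOTCH3 protein; score merges spot fluorescence near 667 nm with spot signal to noise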
[3] = probe aNOTCH2 binding on compound microarray – biochemical, small-molecule microarray, 635/667 nm fluorescence, primary screen (AID 1121); details: higher = more signal;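 note: score merges feature fluorescence read at 667 nm with its signal to noise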
[4] = target: Carbonic anhydrase 2 (Homo sapiens) (UniProt P00918); assay: compounds binding carbonic anhydrase 2 – biochemical, small-molecule microarray, Alexa647-labelled CAII, profiling panel (AID 1122); details: CAII-A647 binding fluorescence, higher = more signal
[5] = COS7 lysate on small-molecule microarray, probe aHis, 635 nm (AID 1123); details: COS7 cell lysate, fluorescence, higher = more signal;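 note: z-score combines 667nm fluorescence intensity with signal-to-noise per printed compound spot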
[6] = probe aLAP1 signal on lysate-treated microarray – cell lysate, small-molecule microarray, COS7 lysate, primary screen (AID 1124); details: probe aLAP1, fluorescence, higher = more signal;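 note: lysate comes from COS7 cells expressing LAP1 and is applied at 0.3 µg/mL; score merges spot fluorescence near 667 nm with signal-to-noise over triplicate slides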
Sam68 (KHDRBS1) = assay: compounds binding KHDRBS1 protein – biochemical, small-molecule microarray, 635 nm fluorescence, primary screen (AID 1125); details: higher = more signal;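 note: score merges 667 nm channel intensity with signal to noise over triplicate slides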
[7] = test system: Chordin-like protein 2 (CHRDL2); assay: compounds binding chordin-like 2 – biochemical, small-molecule microarray, 635 nm fluorescence, primary screen (AID 1126); details: fluorescence 635 nm, higher = more signal;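 note: printed compound slides probed with Chrdl2 protein at 4 µg/mL for 1 h at 4 C; score merges 667 nm emission intensity with signal to noise over three replicate slides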
[8] = target: Concanavalin-A (Canavalia ensiformis) (UniProt P02866); assay: compounds binding concanavalin A lectin – biochemical, small-molecule microarray, Alexa647 label, 635 nm, artefact control for SMM control protein annotation, primary screen (AID 1127); details: ConA-A647 binding fluorescence, higher = more signal;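 note: z combines 667 nm emission intensity with signal-to-noise across three replicate slides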
Sequence of Concanavalin-A (Canavalia ensiformis) (P02866 whole entry, looked up): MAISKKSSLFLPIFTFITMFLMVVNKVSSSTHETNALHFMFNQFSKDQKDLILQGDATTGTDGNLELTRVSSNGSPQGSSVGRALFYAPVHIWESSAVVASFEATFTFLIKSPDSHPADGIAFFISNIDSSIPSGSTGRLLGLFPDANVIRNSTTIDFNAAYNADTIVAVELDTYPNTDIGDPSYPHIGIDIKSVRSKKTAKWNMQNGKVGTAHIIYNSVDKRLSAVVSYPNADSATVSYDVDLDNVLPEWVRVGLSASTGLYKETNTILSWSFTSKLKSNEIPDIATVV

[9] = compounds binding Alexa647 anti-His antibody – biochemical, small-molecule microarray, 635 nm fluorescence, artefact control for SMM control protein annotation, primary screen (AID 1128); details: higher = more signal;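 note: score merges feature fluorescence with signal-to-noise for each printed compound spot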
[10] = test system: Human papillomavirus type 1a E7 protein (residues 1-88); assay: HPV1a E7 small-molecule binders, primary screen, biochemical, small-molecule microarray, residues 1-88, 635 nm (AID 1129); details: small-molecule microarray binding, fluorescence 635 nm; higher = more signal
[11] = target: Focal adhesion kinase 1 (Homo sapiens) (UniProt Q05397); assay: PTK2 protein binding on printed compound slides – biochemical, small-molecule microarray, 635/667 nm fluorescence, BSA, DTT, primary screen (AID 1130); details: 635 nm fluorescence, higher = more signal;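 note: composite of spot emission at 667 nm and signal to noise over triplicate slides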
Sequence of Focal adhesion kinase 1 (Homo sapiens) (Q05397 whole entry, looked up): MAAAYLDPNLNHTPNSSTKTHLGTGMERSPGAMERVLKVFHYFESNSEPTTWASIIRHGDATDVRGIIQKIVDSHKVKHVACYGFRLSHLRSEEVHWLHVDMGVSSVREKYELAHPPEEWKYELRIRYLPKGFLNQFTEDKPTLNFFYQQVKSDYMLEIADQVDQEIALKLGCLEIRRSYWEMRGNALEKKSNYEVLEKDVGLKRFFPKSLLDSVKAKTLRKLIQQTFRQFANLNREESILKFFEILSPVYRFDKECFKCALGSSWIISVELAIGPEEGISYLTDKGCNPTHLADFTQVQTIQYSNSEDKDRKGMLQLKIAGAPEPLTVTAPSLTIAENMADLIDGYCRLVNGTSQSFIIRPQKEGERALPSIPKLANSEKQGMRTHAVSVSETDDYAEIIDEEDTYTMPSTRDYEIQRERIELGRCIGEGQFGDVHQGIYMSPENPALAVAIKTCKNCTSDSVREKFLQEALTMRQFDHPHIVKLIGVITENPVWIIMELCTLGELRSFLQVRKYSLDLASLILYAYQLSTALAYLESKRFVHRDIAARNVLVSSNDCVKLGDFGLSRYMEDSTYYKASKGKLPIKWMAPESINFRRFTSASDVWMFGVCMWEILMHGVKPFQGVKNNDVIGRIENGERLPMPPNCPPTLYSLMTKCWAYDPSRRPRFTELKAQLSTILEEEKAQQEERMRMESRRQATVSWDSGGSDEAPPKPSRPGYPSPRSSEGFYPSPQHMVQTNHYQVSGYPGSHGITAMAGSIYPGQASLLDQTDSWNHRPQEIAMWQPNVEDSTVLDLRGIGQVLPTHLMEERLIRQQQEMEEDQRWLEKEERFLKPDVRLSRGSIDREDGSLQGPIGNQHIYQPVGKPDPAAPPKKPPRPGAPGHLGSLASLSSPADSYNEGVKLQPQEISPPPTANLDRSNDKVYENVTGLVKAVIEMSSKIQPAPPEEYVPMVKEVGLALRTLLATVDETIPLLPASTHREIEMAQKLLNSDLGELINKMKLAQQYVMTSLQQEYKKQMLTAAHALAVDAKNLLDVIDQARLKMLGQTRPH

[12] = test system: Fibrinogen (Alexa647-labelled); assay: Alexa647-fibrinogen binding to printed small molecules – biochemical, small-molecule microarray, 635/667 nm fluorescence, artefact control for SMM control-protein annotation, profiling panel (AID 1131); details: fibrinogen-A647 binding fluorescence, higher = more signal;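 note: z-score merges 667 nm fluorescence with per-spot signal-to-noise over triplicate slides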
[13] = target: Follistatin (Homo sapiens) (UniProt P19883); assay: FST protein binding to printed compounds – biochemical, small-molecule microarray, 635/667 nm fluorescence, primary screen (AID 1132); details: 635 nm fluorescence, higher = more signal
Sequence of Follistatin (Homo sapiens) (P19883 whole entry, looked up): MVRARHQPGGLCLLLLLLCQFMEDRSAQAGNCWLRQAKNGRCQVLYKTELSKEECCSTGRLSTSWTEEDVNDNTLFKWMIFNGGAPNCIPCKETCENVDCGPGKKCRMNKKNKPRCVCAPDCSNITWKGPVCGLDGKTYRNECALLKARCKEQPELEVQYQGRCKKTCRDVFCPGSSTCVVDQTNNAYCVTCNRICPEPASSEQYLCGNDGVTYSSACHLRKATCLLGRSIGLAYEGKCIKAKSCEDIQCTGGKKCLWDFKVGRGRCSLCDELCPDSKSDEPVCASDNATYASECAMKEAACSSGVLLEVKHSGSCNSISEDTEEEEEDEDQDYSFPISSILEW

[14] = target: Fibroblast growth factor 2 (Homo sapiens) (UniProt P09038); assay: basic fibroblast growth factor binding to printed compounds – biochemical, small-molecule microarray, 635/667 nm fluorescence, primary screen (AID 1133); details: FGF2, fluorescence 635/667, higher = more signal
Sequence of Fibroblast growth factor 2 (Homo sapiens) (P09038 whole entry, looked up): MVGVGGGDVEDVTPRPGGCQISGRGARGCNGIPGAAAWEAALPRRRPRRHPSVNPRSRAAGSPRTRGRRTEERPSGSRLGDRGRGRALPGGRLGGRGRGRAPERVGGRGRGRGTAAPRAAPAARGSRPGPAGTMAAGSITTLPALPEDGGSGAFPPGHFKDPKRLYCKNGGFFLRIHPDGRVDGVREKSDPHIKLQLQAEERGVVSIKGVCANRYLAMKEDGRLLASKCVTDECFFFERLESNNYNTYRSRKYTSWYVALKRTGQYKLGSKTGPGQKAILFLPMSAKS

[15] = JC-1 mitochondrial potential readout, lung cancer cells – cell-based, A549, JC-1 fluorescence, basal, 24 h, 100 nL, profiling panel (AID 1138); details: higher = more signal;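 note: A549 lung adenocarcinoma cells under basal conditions with no added stimulus; test concentration not given here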
Lefty1 = Lefty1 protein binding to printed compounds – biochemical, small-molecule microarray, 635/667 nm fluorescence, primary screen (AID 1139); details: fluorescence 635/667, higher = more signal
[16] = test system: wheat germ agglutinin (Triticum aestivum), Alexa647-labelled; assay: Alexa647-WGA lectin binding to printed small molecules – biochemical, small-molecule microarray, 635/667 nm fluorescence, artefact control for SMM control-protein annotation, profiling panel (AID 1140); details: WGA-A647 binding, 635 nm fluorescence, higher = more signal;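 note: score merges 667 nm feature emission with signal to noise over triplicate slides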
[17] = target: Luciferin 4-monooxygenase (Photinus pyralis) (UniProt P08659); assay: inhibition of purified Photinus pyralis luciferase – biochemical, luminescence, purified enzyme, 2006 set, primary screen (AID 1141); details: purified firefly luciferase, SteadyGlo luminescence, 30 min; higher = more signal, called active from +8 up or from −8 down;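 note: cell-free assay with purified firefly luciferase at 100 ng per well in PBS; test concentration not given here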
Sequence of Luciferin 4-monooxygenase (Photinus pyralis) (P08659 whole entry, looked up): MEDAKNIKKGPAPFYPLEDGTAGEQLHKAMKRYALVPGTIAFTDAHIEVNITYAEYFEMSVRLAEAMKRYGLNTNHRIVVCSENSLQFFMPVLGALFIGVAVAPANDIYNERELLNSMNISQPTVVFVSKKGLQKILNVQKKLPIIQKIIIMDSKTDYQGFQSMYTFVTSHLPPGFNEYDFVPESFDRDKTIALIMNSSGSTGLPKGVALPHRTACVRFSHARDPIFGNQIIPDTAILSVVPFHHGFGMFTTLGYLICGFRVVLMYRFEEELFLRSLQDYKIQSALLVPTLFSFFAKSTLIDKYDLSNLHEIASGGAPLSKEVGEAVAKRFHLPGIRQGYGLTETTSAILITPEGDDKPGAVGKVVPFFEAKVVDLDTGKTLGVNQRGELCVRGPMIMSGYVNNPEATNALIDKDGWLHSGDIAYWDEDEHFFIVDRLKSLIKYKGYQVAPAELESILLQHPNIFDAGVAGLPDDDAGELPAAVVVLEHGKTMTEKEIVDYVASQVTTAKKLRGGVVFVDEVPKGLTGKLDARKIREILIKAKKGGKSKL

Structure (SMILES) | composite z-score (Albumin (Bos taurus)) | composite Z-score [1] | composite z-score [2] | composite z-score [3] | composite z-score [4] | composite z-score [5] | composite z-score [6] | composite z-score (Sam68 (KHDRBS1)) | composite z-score [7] | composite z-score [8] | composite z-score [9] | composite z-score [10] | composite z-score [11] | composite z-score [12] | composite z-score [13] | composite z-score [14] | z-score [15] | composite z-score (Lefty1) | composite z-score [16] | z-score [17]
CCCC[C@@H]1C[C@H]1[C@@H](NC(=O)c1ccco1)c1ccccc1C(F)(F)F | 0.706 | -0.234 (inactive) | 1.91 | 0.752 | 0.561 | 1.09 | 0.451 | -0.215 | 0.23 | 0.418 | -0.422 | 0.0662 | 0.57 | 0.349 | 0.674 | -0.527 | -0.914 | -0.302 | 1.15 | 1.8 (inactive)
NC(=O)NCC#Cc1ccc2c(c1)[C@]1(C(=O)N2)[C@H](c2ccc(O)cc2)N2[C@H](c3ccccc3)[C@H](c3ccccc3)OC(=O)[C@H]2[C@@H]1C(=O)O | 0.43 | 0.619 (inactive) | -0.725 | -0.281 | 0.241 | 0.547 | -0.0085 | -0.0756 | -1.43 | 0.411 | 0.948 | -0.404 | -0.415 | -0.159 | -0.386 | -0.912 | -0.61 | -0.283 | -0.142 | 0.323 (inactive)
CC1CC/C=C\[C@H]2OC34C=CCN(C(C)(C)C)C(=O)[C@H]3N(C(C)CO)C(=O)[C@@H]4C2C(=O)O1 (stereo not given in full) | -0.92 | -0.0245 (inactive) | -0.122 | -0.13 | 0.4 | -0.187 | 0.199 | -1.47 | -0.454 | -2.17 | -1.63 | -2.07 | -0.9 | -2.02 | -0.397 | -0.121 | 0.348 | -0.248 | -1.61 | -0.694 (inactive)
CCCC[C@@H]1C[C@H]1[C@@H](NC(=O)c1ccccc1)c1ccc(C(=O)OC)cc1 | -0.108 | 0.953 (inactive) | -0.048 | 0.0203 | 0.287 | 0.157 | -0.156 | -0.316 | -1.26 | -0.364 | -0.248 | -0.429 | 0.0213 | 0.0563 | -0.676 | -1.67 | 0.348 | -0.684 | -0.113 | -0.438 (inactive)
COC(=O)[C@@]1(Cc2ccc(OC)cc2)[C@H]2c3cc(C(=O)N(C)C)n(CCc4ccccn4)c3C[C@H]2CN1C(=O)c1ccccc1 | 0.928 | -0.0712 (inactive) | 1.28 | 0.689 | 0.461 | 1.06 | 0.272 | 0.221 | -0.764 | -0.138 | 0.429 | 0.815 | 0.933 | -1.04 | 0.0679 | -0.162 | -0.267 | -0.919 | 0.698 | 1.49 (inactive)
